Results published in PubChem BioAssay (NCI).
The panel holds about 79,000 compounds, 15% with a hit somewhere; the sample as a whole holds those more often. Values without a mark were called inactive. Active and inactive are the calls of the source. No stated cut-off is given here; in the data, active means growth inhibition above about 70%; inactive means the rest.

Assay: NCI Yeast Anticancer Drug Screen. Data for the bub3 strain (AID 167)
Conditions: S. cerevisiae bub3 mutant strain, at 50.0 µM, hits give high values
How it was run: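 Steps: expose the mutant yeast strain to compound; grow alongside vehicle-treated cultures; measure growth; express inhibition against the vehicle cultures.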

| SMILES | growth inhibition |
| --- | --- |
| CC(=O)CC(C)=O | 1.7% |
| CCCCCCCCCCCCP(=O)(O)OCC(N)C(=O)O (stereo not drawn) | -12.8% |
| COc1ccc(C)cc1C(CC(=O)O)CC(=O)N(CCCl)CCCl (stereo not drawn) | -1.95% |
| COc1ccc2c(c1OC(C)=O)C1=CC(=O)CCC13CCNC3C2 (stereo not drawn) | -28.4% |
| N#CCC#N | 2.75% |
| [Cl][Rh]([Cl])([Cl])[Cl].[NH-]CC[NH-] | -9.95% |
| CC(C)NC(=O)C(Cl)CCl (stereo not drawn) | 2.8% |
| CC1=C2C(=O)C(C)(C)C=C2C(=O)[C@](C)(O)C12CC2 | -5.95% |
| COc1ccc(N=NC(=O)NC(CC(C)C)C(=O)NC(C)C(=O)O)cc1 (stereo not drawn) | -31.4% |
| C1CC[N-]CC1.C1CC[N-]CC1.[Cl][Pt+2]([Cl])([Cl])[Cl] | -0.8% |
| O=C(O)Cc1ccc2c(c1)OCO2 | -11.3% |
| CC1OC(=O)C(C(C)C)NC(=O)C(C(C)C)OC(=O)C(C(C)C)NC(=O)C(C)OC(=O)C(C(C)C)NC(=O)C(C(C)C)OC(=O)C(C(C)C)NC(=O)C(C)OC(=O)C(C(C)C)NC(=O)C(C(C)C)OC(=O)C(C(C)C)NC1=O (stereo not drawn) | 16.8% |
| CCCCCC(N)CC(=O)O (stereo not drawn) | -2.25% |
| CCOP(=O)(O)C1CCCC(C)[N-]1.CCOP(=O)(O)C1CCCC(C)[N-]1.[Cu+2] (stereo not drawn) | 2.9% |
| COc1ccn(C)c(=O)c1C#N | 2.15% |
| Cc1ccc(-c2cc(C)n(C)[n+]2C)cc1 | 9.6% |
| Clc1ccc([C@H]2N[C@@H]2c2ccccn2)cc1 | 9.15% |
| Oc1ccc(Nc2ncnc3nc[nH]c23)cc1CN(CCCl)CCCl | -15.5% |
| CC1=C(C)C(=O)O[C@@H]([C@](C)(O)[C@]2(O)CC[C@@]3(O)[C@@H]4C[C@H]5O[C@]56CC=CC(=O)[C@]6(C)[C@H]4CC[C@]23C)C1 | 45.9% |

| SMILES | growth inhibition |
| --- | --- |
| COc1cc(/C=C(\C)[N+](=O)[O-])cc(OC)c1 | 64.7% |
| N.N.N.N.O=N[O-].O=N[O-].[Cl-].[Co+3] | 7.25% |
| O=C(CI)NCCNC(=O)CI | 10.6% |
| C=C1CC2C3CC=C4CC(OC(C)=O)CCC4(C)C3CCC2(C)C1=O (stereo not drawn) | 15.8% |
| CCOP1(=O)C=C(C)C(Cl)=C(C)C1 (stereo not drawn) | 3.05% |
| Nc1ccc(C(=O)O)cc1[As](O)O | 0.6% |
| C1CCC(NC2CCCC2)CC1 | 12.4% |
| CCOC(=O)c1cc2c(cn1)[nH]c1ccccc12 | 26.9% |
| CCc1cc(C)cc2[n+]1CC=C2C | -0.7% |
| CCOP(=S)(OCC)Oc1ccc2c(c1)OC(=O)C1(Cl)C2(C)C2(Cl)C(=O)Oc3cc(OP(=S)(OCC)OCC)ccc3C12C (stereo not drawn) | 2.05% |
| CC(=O)CCNC1(c2ccccc2)CCCCC1 | -2.5% |
| O=P(Oc1ccccc1)(Oc1ccccc1)C(O)c1ccccc1 (stereo not drawn) | -8.4% |
| CCC1CC[N-]CC1.CCC1CC[N-]CC1.CCC1CC[N-]CC1.CCC1CC[N-]CC1.N#C[S-].N#C[S-].[Co] | 26.8% |
| O=C(O)C(CP(=O)(O)O)=C(Cl)Cl | -6.15% |
| O=C(O)C(Cl)C(=O)O | -0.35% |
| O[As](O)O.S=C(S)c1ccccc1S | 1.75% |
| CC1(c2cccc(N(CCCl)CCCl)c2)NC(=O)NC1=O (stereo not drawn) | 19.9% |
| N#Cc1ccc(C(Cl)(Cl)Cl)cc1 | -3.15% |
| [C-]#[O+].[C-]#[O+].[C-]#[O+].[CH3][Sn]([c]1ccccc1)[c]1ccccc1.[W].[c-]1[c-][c-][cH-][c-]1 | 99.3% (active) |

Assay: NCI Yeast Anticancer Drug Screen. Data for the mlh1 rad18 strain (AID 175)
Conditions: S. cerevisiae mlh1 rad18 strain growth inhibition; at 50.0 µM; hits give high values
How it was run: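 Steps: expose repair-defective yeast to compound; measure growth; express inhibition against vehicle-treated controls.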

| SMILES | growth inhibition |
| --- | --- |
| CC(=O)CC(C)=O | 1.8% |
| CCCCCCCCCCCCP(=O)(O)OCC(N)C(=O)O (stereo not drawn) | -17.9% |
| COc1ccc(C)cc1C(CC(=O)O)CC(=O)N(CCCl)CCCl (stereo not drawn) | 21.6% |
| COc1ccc2c(c1OC(C)=O)C1=CC(=O)CCC13CCNC3C2 (stereo not drawn) | -24.3% |
| N#CCC#N | -1% |
| NC(=O)c1cccc([As]=O)c1 (stereo not drawn) | -17.6% |
| [Cl][Rh]([Cl])([Cl])[Cl].[NH-]CC[NH-] | 8.55% |
| CC(C)NC(=O)C(Cl)CCl (stereo not drawn) | 6.7% |
| CC1=C2C(=O)C(C)(C)C=C2C(=O)[C@](C)(O)C12CC2 | 5.4% |
| COc1ccc(N=NC(=O)NC(CC(C)C)C(=O)NC(C)C(=O)O)cc1 (stereo not drawn) | 5.15% |
| C1CC[N-]CC1.C1CC[N-]CC1.[Cl][Pt+2]([Cl])([Cl])[Cl] | -18.8% |
| O=C(O)Cc1ccc2c(c1)OCO2 | 23.6% |
| CC1OC(=O)C(C(C)C)NC(=O)C(C(C)C)OC(=O)C(C(C)C)NC(=O)C(C)OC(=O)C(C(C)C)NC(=O)C(C(C)C)OC(=O)C(C(C)C)NC(=O)C(C)OC(=O)C(C(C)C)NC(=O)C(C(C)C)OC(=O)C(C(C)C)NC1=O (stereo not drawn) | 42.5% |
| CCCCCC(N)CC(=O)O (stereo not drawn) | 9.85% |
| CCOP(=O)(O)C1CCCC(C)[N-]1.CCOP(=O)(O)C1CCCC(C)[N-]1.[Cu+2] (stereo not drawn) | 26.6% |
| COc1ccn(C)c(=O)c1C#N | -2.4% |
| Cc1ccc(-c2cc(C)n(C)[n+]2C)cc1 | -3.05% |
| Clc1ccc([C@H]2N[C@@H]2c2ccccn2)cc1 | -5.55% |
| Oc1ccc(Nc2ncnc3nc[nH]c23)cc1CN(CCCl)CCCl | 3.65% |
| CC1=C(C)C(=O)O[C@@H]([C@](C)(O)[C@]2(O)CC[C@@]3(O)[C@@H]4C[C@H]5O[C@]56CC=CC(=O)[C@]6(C)[C@H]4CC[C@]23C)C1 | 40.2% |

| SMILES | growth inhibition |
| --- | --- |
| COc1cc(/C=C(\C)[N+](=O)[O-])cc(OC)c1 | 86.3% (active) |
| N.N.N.N.O=N[O-].O=N[O-].[Cl-].[Co+3] | 0.2% |
| O=C(CI)NCCNC(=O)CI | 39.5% |
| C=C1CC2C3CC=C4CC(OC(C)=O)CCC4(C)C3CCC2(C)C1=O (stereo not drawn) | 15.7% |
| CCOP1(=O)C=C(C)C(Cl)=C(C)C1 (stereo not drawn) | 20.9% |
| Nc1ccc(C(=O)O)cc1[As](O)O | -17.8% |
| C1CCC(NC2CCCC2)CC1 | 13.1% |
| CCOC(=O)c1cc2c(cn1)[nH]c1ccccc12 | 16.8% |
| CCc1cc(C)cc2[n+]1CC=C2C | 14.5% |
| CCOP(=S)(OCC)Oc1ccc2c(c1)OC(=O)C1(Cl)C2(C)C2(Cl)C(=O)Oc3cc(OP(=S)(OCC)OCC)ccc3C12C (stereo not drawn) | 1.45% |
| CC(=O)CCNC1(c2ccccc2)CCCCC1 | -2.9% |
| O=P(Oc1ccccc1)(Oc1ccccc1)C(O)c1ccccc1 (stereo not drawn) | -2% |
| CCC1CC[N-]CC1.CCC1CC[N-]CC1.CCC1CC[N-]CC1.CCC1CC[N-]CC1.N#C[S-].N#C[S-].[Co] | 24.8% |
| COc1ccc2c(c1OC)C13CCN(C)C(C2)C12C=CC(=O)C3c1c(OC)ccc(OC)c12 (stereo not drawn) | 27.2% |
| O=C(O)C(CP(=O)(O)O)=C(Cl)Cl | -9.75% |
| O=C(O)C(Cl)C(=O)O | -13.9% |
| O[As](O)O.S=C(S)c1ccccc1S | 24.9% |
| CC1(c2cccc(N(CCCl)CCCl)c2)NC(=O)NC1=O (stereo not drawn) | 40.4% |
| N#Cc1ccc(C(Cl)(Cl)Cl)cc1 | -5.65% |
| [C-]#[O+].[C-]#[O+].[C-]#[O+].[CH3][Sn]([c]1ccccc1)[c]1ccccc1.[W].[c-]1[c-][c-][cH-][c-]1 | 97.5% (active) |
